# TCR act = Activators of T cell receptors: qHTS campaign; primary human leukocytes, anti-CD3, IL-2 HTRF, 48 h; 330,000 tested, under 10 active; Potency, µM (doses to about 9.22 µM), usual class: activators
#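 48 hr co-incubation of compounds, a-CD3 beads and primary human leukocytes; IL-2 quantified homogeneously by HTRF with anti-IL-2 K and d2 conjugates.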
# ClpP mod = qHTS Assay for Activators of ClpP. ATP-dependent Clp protease proteolytic subunit (Bacillus subtilis (strain 168)), P80244. purified B. subtilis ClpP, FRET peptide cleavage, 20 min. Potency, µM (titrated, usually from 57.5 µM). 340,000 tested, 1.9% active; active means well fitted falling curve with a large enough effect; inconclusive means small, poorly fitted or top-dose-only effect; inactive means no such curve, though single readings can be large or run the other way; further: the source files actives as falling curves though it sought activators and does not explain the sign; nearly all actives have a fitted effect of over 65% in size
# Target sequence (P80244 whole entry, looked up): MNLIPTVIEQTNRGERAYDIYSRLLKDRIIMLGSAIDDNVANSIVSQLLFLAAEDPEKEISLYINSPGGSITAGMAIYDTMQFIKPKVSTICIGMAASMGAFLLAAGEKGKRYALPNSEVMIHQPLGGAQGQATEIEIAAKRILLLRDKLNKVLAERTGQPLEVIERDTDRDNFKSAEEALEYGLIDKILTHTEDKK
#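 ClpP 10 microg/mL final, pH 8 Tris/KCl buffer with BSA, glycerol, Tween-20; compound pinned in; FRET-FV substrate; RT 20 min; Ex320/Em430; ΔFRET vs ADEP 5.8 microM, DMSO, no enzyme.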
# Nrf2 block = Nrf2 qHTS screen for inhibitors; A549 ARE-Fluc reporter, luciferase luminescence, 18-24 h; 360,000 tested, 2.1% active; Potency, µM (series often up to 46 µM), usual class: inhibitors; further: nearly all actives have a fitted effect of over 60% in size
#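 Reporter: ARE-Fluc in A549. Exposure: 18-24 h, 37 °C, 5% CO2, 5% FBS OPTI-MEM. Readouts: fluorescent cytotoxicity (CellTiter-Fluor), then luminescent Nrf2 signal after BugLite.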
# miR-21 reporter = qHTS Assay for Modulators of miRNAs and/orActivators of miR-21; HeLa miR-21 FLuc reporter, luciferase, 48 h; Potency, µM (series often up to 38.3 µM), hits mostly activators; 340,000 tested, under 10 active; AID 2288, 2010;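 further: miR-21 action dims this reporter so a rising signal means less miR-21 action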
#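 Using DMEM plus 10% FBS, HeLa miR-21-FLuc cells are incubated with test compounds (final up to about 40uM) for 48 hours; firefly luciferase signal is then imaged following reagent-mediated lysis.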
# A549 viability = Nrf2 qHTS screen for inhibitors: counterscreen for cytotoxicity; A549 ARE-Fluc cells, CellTiter-Fluor viability, 18-24 h; Potency, µM (series often up to 46 µM), actives largely listed as inhibitors; 390,000 tested, 0.16% active
#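 A549 ARE-Fluc cells in 5% FBS OPTI-MEM, 5000 cells/well, rested 2 h then exposed to compounds in concentration-response for 18-24 h at 37 °C. Viability by CellTiter-Fluor fluorescence (Ex 405/Em 525) after 30 min; luciferase luminescence (BugLite, 15 min, RT) read afterwards.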
# Nrf2 ARE act = qHTS of Nrf2 Activators; AREc32 ARE-luciferase reporter (MCF7-derived line), luminescence, 24 h; Potency, µM (series often up to 46.1 µM), hits mostly activators; 410,000 tested, 0.31% active; further: nearly all actives have a fitted effect of over 65% in size
#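 AREc32 cells carrying an ARE-driven firefly luciferase reporter were seeded at 1000 cells/well in OPTI-MEM with 5% FBS, then exposed to compound for 24 hr at 37 deg C. Luminescence was read with Steady-Glo after 30 min at RT.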
# ClpP validation = qHTS Assay for Activators of ClpP: Hit Validation of Inhibitors | Potency, µM (doses to about 57.5 µM), actives largely listed as inhibitors | purified B. subtilis ClpP, FRET-FV substrate cleavage, 20 min | 470 tested, 40% active | shares compounds with ClpP mod; further: nearly all actives have a fitted effect of over 70% in size
# Hits are given with their value; . = inactive; ? = inconclusive; / = no result shown; [ ] = another dose, or the depositor's remark. This is a sample that favours compounds with a hit; in the whole collection about 3.7% have one here. Unless noted, the call rests on the fitted dose curve; in most records, active means well fitted curve in the direction sought with a large enough effect; inconclusive means small, poorly fitted or top-dose-only effect, or another doubt; inactive means no such curve, though single readings can be large; an effect the other way counts as inactive or inconclusive.
SMILES,TCR act,ClpP mod,Nrf2 block,miR-21 reporter,A549 viability,Nrf2 ARE act,ClpP validation
CC(C)CCNC(=O)c1cc(-c2ccco2)nc2ccccc12,.,4µM,.,.,.,?,6.9µM
COc1ccc(C(=O)n2cc(C(=O)c3cc(C)ccc3O)cn2)cc1OC,.,.,.,.,.,.,.
Cc1[nH]c(=S)c(C#N)c2c1CCCC2,/,/,.,.,.,.,/
Cc1ccc2[nH]c3c(c2c1)CCc1cn[nH]c1-3,.,2.8µM,.,.,.,.,24µM
COc1ccc(NC(=O)c2ccco2)cc1NC(=O)COc1cc(C)ccc1C(C)C,/,.,18µM,.,.,.,.
COc1ccc(-c2cc(C(F)(F)F)nc(-n3cc(Cl)cn3)n2)cc1,.,4µM,?,.,?,.,22µM
Cn1c(NCCN2CCOCC2)nc2c1c(=O)n(Cc1cccc(Cl)c1)c(=O)n2C,.,3.2µM,.,.,.,.,.
CCOC(=O)C1(C)CCN1C(=O)c1ccc(OC)c(OC)c1 (centres undefined),/,.,/,/,/,.,/
Cc1ccc(OCc2nc(C#N)c(NCc3ccco3)o2)cc1,.,.,.,.,.,.,/
Cc1cccc(C(=O)N2CCN(c3ncnc4c3cnn4-c3ccccc3)CC2)c1,.,.,18µM,.,.,.,.
CCOc1ccc(CNC(=O)c2cc3oc4ccccc4c3n2C)cc1,.,6.3µM,?,.,.,.,.
O=C(C[n+]1cccc(Cl)c1)c1ccc(O)c(O)c1,/,.,/,/,/,/,/
O=C(Nc1ccccc1)c1cccc(C(=O)Nc2ccccc2)n1,.,.,.,.,.,.,24µM
CN1OC[C@@H]2CN(C(=O)C(C)(C)C)[C@H](c3cccc(Oc4ccccc4)c3)C[C@@H]21,/,.,/,/,/,.,/
COc1ccc(C)cc1NC(=O)CSc1nnc(CC(=O)Nc2cccc(C(F)(F)F)c2)n1C,.,.,.,.,.,.,/
CC1=C(C(=O)N2CCCCCC2)CC(CC(=O)NC2CCCCC2)C(=O)N1CCC1=CCCCC1 (centres undefined),/,.,/,/,/,.,/
COc1ccccc1N(CC(=O)Nc1ccc2c(c1)OCCO2)S(=O)(=O)c1ccc(C)cc1,.,5µM,.,.,.,.,.
Cc1ccccc1NC(=O)c1cccc(NC(=O)c2ccccc2C(=O)O)c1,.,/,.,/,.,.,/
COc1ccc(-n2ccn(CC(=O)NCc3ccc(C)cc3)c(=O)c2=O)cc1OC,/,.,.,.,.,.,/
CCC(=O)Nc1ccc(-c2nnc(-c3ccccc3)o2)cc1,.,2.8µM,?,.,.,.,7.7µM
COc1ccc(-c2cc(C(=O)Nc3c(Cl)cc(Cl)cc3Cl)c3ccccc3n2)cc1OC,.,.,.,.,.,.,22µM
Cc1cccc(-c2cc3nc(-c4ccccc4)cc(N4CCC5(CC4)OCCO5)n3n2)c1,.,3.2µM,/,.,.,.,24µM
O=c1c2[nH]c3cc(Br)sc3c2cnn1Cc1ccccc1F,/,/,.,/,.,/,/
Cc1ccc(-n2ncc(C(=O)NCCCN3CCN(C)CC3)c2C2CCN(C(=O)OC(C)(C)C)CC2)cc1,/,.,?,.,.,.,/
Cc1ccccc1NC(=O)Nc1ccccn1,.,.,?,.,.,.,/
SMILES,TCR act,ClpP mod,Nrf2 block,miR-21 reporter,A549 viability,Nrf2 ARE act,ClpP validation
CC1ON=C(c2ccccn2)N(Cc2ccc(S(C)(=O)=O)cc2)C1=O (centres undefined),/,.,/,/,/,.,/
COc1ccccc1OCCNC(=O)c1ccc2c(c1)OCCO2,.,7.9µM,?,/,.,.,.
CC(=O)N1c2c(ccc3ccccc23)C(C)CC12CCCCC2 (centres undefined),.,.,.,.,.,.,/
N#Cc1nc(-c2ccc(OCc3ccccc3)cc2)oc1NCCN1CCOCC1,/,/,/,.,/,/,/
CCc1ccccc1NS(=O)(=O)c1ccc2[nH]cc(C(=O)N(CC)Cc3ccccc3)c(=O)c2c1,/,.,/,.,.,.,/
CCC1(c2ccccc2)NC(=O)N(CC(=O)Nc2cc(S(=O)(=O)N3CCCCCC3)ccc2OC)C1=O (centres undefined),.,.,?,/,.,.,/
CCCCN(C)CCNC(=O)c1cc(-c2ccc(Cl)s2)nc2ccccc12,/,.,.[9.27 µM],?,.,.,/
Cc1ccc(-c2nnc(-c3ccc(NC(=O)Cc4cccs4)cc3)o2)cc1,.,3.5µM,9.2µM,.,13µM,.,?
N#Cc1nc(-c2ccccc2)oc1NCCCn1ccnc1,.,.,.,.,.,.,/
COc1ccc(-c2nnc(-c3ccc(OCC(C)C)cc3)o2)cc1,.,7.9µM,.,.,.,.,19µM
CCC(=O)Nc1ccc(S(=O)(=O)N2CCc3ccccc32)cc1,.,.,.,.,?,.,/
CC(C)Oc1ccc(C(=O)Nc2cc(S(=O)(=O)N3CCOCC3)ccc2N2CCOCC2)cc1,.,.,?,/,.,.,/
O=C(CN1C(=O)C(=O)N(C2CCCC2)C1=O)Nc1ccc(Cl)cc1C(F)(F)F,.,.,.,/,.,.,/
CCCC(C)C(=O)Nc1ccc2c(c1)OCCO2 (centres undefined),.,3.5µM,/,.,.,.,.
O=C1NC(c2ccco2)Nc2ccccc21 (centres undefined),.,10µM,.,.,.,.,24µM
COc1cccc(CN2CCC2(C)C(=O)Nc2cccc(Oc3ccccc3)c2)c1OC (centres undefined),/,.,/,/,/,.,/
COc1ccccc1CNC(=O)c1ccc(Nc2nc3ccccc3n3nnnc23)cc1,/,.,?,.,.,.,15µM
Cc1ccc(C)c(N(CC(=O)Nc2ccc(-c3nc4ccc(C)cc4s3)cc2)S(C)(=O)=O)c1,.,10µM,.,.,.,.,31µM
O=C(CCl)NC(Cc1ccccc1)C(=O)OCC(=O)c1ccc(-c2ccccc2)cc1 (centres undefined),.,.,.,/,.,.,/
CCN(CC(=O)Nc1c(F)cccc1F)C(=O)c1ccc(C2SCCS2)cc1,.,.,.,/,.,.,.
Cc1c(C)c(C)c(/C=C/c2ccnc3ccccc23)c(C)c1C,/,.,/,/,/,/,/
COc1ccc(-c2ccnc(-c3ccc(OCCCF)cc3)n2)cc1,.,7.9µM,.,.,.,.,.
CCc1ccc(NCc2cc3cc4c(cc3n(CC(=O)Nc3ccccc3OC)c2=O)OCCO4)cc1,/,.,.,.,.,.,/
CCN(Cc1nc(-c2cccc(C)c2)no1)C(=O)c1ccc2c(c1)OCO2,.,8.9µM,.,.,.,.,.

# High-throughput results deposited in PubChem BioAssay by National Center for Advancing Translational Sciences (NCATS).
